Only some compounds are listed: those with a hit (about 7.5% of all), similar ones and a draw of the others.
Rab9 prom act = qHTS Assay for Rab9 Promoter Activators | Huh7 Rab9 promoter-luciferase reporter, luminescence, 24 h | Potency, µM (doses to about 9.22 µM), for the others: at the top dose activation, negative = inhibition, usual class: activators | actives 2.8% (n = 320,000); note: % of control where 0% means no effect; nearly all actives have a fitted effect of over 60% in size
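Luminescence from Amplite-detected luciferase (10 minutes, ambient) reports Rab9 promoter activation. Before that, stable Rab9-luciferase Huh7 cells (1500/well, reduced-serum OP-MEM I plus 10% FBS) were exposed to compound for 24 hours at 37C.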
NPC1 promoter act = qHTS Assay for NPC1 Promoter Activators | Huh7 NPC1 promoter luciferase reporter, 24 h | Potency, µM (titrated, usually from 9.22 µM), inactives show at the highest dose activation, actives largely listed as activators | actives 2.4% (n = 320,000); note: % of control where 0% means no effect; nearly all actives have a fitted effect of over 60% in size
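Luminescence read-out of NPC1 promoter-driven luciferase in stably transfected Huh7 cells; compounds delivered in DMSO and left 24 h at 37C, 5% CO2, qHTS titration format.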
SMN2 splice enh = qHTS Assay for Enhancers of SMN2 Splice Variant Expression; actives 2.8% (n = 210,000); Potency, µM (doses to about 46.1 µM), for inactives: at the highest dose activity change, positive = activation, hits mostly activators; HEK293 SMN2-luciferase splicing reporter, luminescence, 30-36 h; AID 1458, 2008; note: % of control where 0% means no effect; nearly all actives have a fitted effect of over 55% in size
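qHTS luciferase splicing reporter: luminescence rises when SMN2 exon 7 is included in transfected HEK293 cells. Compound exposure lasted 30-36 h at 37C, with 4.5 mM final sodium butyrate as control, followed by a ONE-Glo read.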
KinaseGlo FLuc = Counterscreen for Luciferase (Kinase-Glo TM) Inhibition; Luciferin 4-monooxygenase (Photuris pensylvanica), Q27757; Kinase-Glo luciferase, ATP luminescence, 8 min; Potency, µM (series often up to 38.3 µM), inactives show at the top dose activity change, negative = inhibition, hits mostly inhibitors; actives 0.28% (n = 200,000); AID 1379, 2008; note: % is set by controls: 0 for no effect and ±100 for the full control effect; nearly all actives have a fitted effect of over 60% in size
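Kinase-Glo luciferase light output from ATP and luciferin was measured with 10 uM ATP, within the enzyme's linear range. Buffer: 50 mM imidazole pH 7.2, 50 mM KCl, 7 mM MgCl2, 0.01% Tween 20, 0.05% BSA; luminescence read after 8 min at ambient temperature.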
FLuc modulator = qHTS profiling assay for firefly luciferase inhibitor/activator using purifed enzyme and Km concentrations of substrates (counterscreen for miR-21 project) | Luciferin 4-monooxygenase (Photinus pyralis), P08659 | purified FLuc, Km substrates, luminescence inhibition | Potency, µM (top dose mostly 57.5 µM), inactives show at the top dose activity change, negative = inhibition, actives largely listed as inhibitors | actives 6.9% (n = 360,000);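 note: plate controls were vehicle for no effect and reference inhibitor for full effect; nearly all actives have a fitted effect of over 55% in size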
Target sequence (P08659 whole entry, looked up): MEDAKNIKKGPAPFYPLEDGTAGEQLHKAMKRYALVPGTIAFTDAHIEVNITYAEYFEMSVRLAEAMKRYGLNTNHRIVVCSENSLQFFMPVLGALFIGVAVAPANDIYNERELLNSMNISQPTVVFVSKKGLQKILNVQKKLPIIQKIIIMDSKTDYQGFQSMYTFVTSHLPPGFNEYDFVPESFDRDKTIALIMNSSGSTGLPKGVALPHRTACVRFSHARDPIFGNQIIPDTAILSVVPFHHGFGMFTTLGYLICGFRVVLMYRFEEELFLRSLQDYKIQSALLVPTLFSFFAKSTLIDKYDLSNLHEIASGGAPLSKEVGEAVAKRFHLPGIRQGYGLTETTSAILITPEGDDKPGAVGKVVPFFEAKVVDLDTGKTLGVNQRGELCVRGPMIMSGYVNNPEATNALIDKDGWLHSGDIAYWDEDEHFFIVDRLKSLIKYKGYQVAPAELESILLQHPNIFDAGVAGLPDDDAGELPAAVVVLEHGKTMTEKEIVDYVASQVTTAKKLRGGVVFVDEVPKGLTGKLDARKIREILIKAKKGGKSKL
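Biochemical qHTS of compounds, final roughly 60 µM downward over six points, against 10 nM purified firefly luciferase using Km concentrations of substrates (10 uM D-luciferin, 10 uM ATP) in Tris acetate pH 7.5 buffer; luminescence output.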
ELG1 genotox = qHTS screen for small molecules that induce genotoxicity in human embryonic kidney (HEK293T) cells expressing luciferase-tagged ELG1; actives 1.3% (n = 330,000); HEK293T ELG1-luciferase reporter, luminescence, 16 h; Potency, µM (series often up to 46 µM), for the others: at the top dose activity change, positive = activation, actives largely listed as activators; AID 504466, 2011; note: % of control where 0% means no effect; nearly all actives have a fitted effect of over 60% in size
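After overnight (16 hr) compound treatment at 37 °C, ELG1-luciferase HEK293T cells were lysed with ONE-Glo; luminescence quantified 30 min later at room temperature.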
An asterisk follows results filed as active; ? = inconclusive; / = not tested or not shown; [ ] = another dose, or the depositor's remark. Calls come from the whole dose curve; as a rule, active = well fitted curve in the direction sought with a large enough effect; inconclusive = small, poorly fitted or top-dose-only effect, or another doubt; inactive = no such curve, though single readings can be large; an effect the other way counts as inactive or inconclusive. Potency is the fitted concentration of half-maximal effect.

SMILES	Rab9 prom act	NPC1 promoter act	SMN2 splice enh	KinaseGlo FLuc	FLuc modulator	ELG1 genotox
CCOc1ccc(-c2nc(SC(C(C)=O)C(=O)N(C)C)c3c(=O)n(C)c(=O)n(C)c3n2)cc1 (stereo not drawn)	/	/	/	/	1%	/
CC(=O)c1cccc(NC(=O)c2cccc(NC(=O)c3ccco3)c2)c1	8%	-1%	/	/	-15%	-3%
CC(C)c1ccc2nc3sc(C(=O)N4CCc5ccccc5C4)c(N)c3cc2c1	17%	13%	16%	-2%	17µM*	21%
Cc1cccc(CNC(=O)CSCc2cnn(-c3ccccc3)c2-n2cccc2)c1	/	/	2%	/	-20%	/
CCN1CCN(c2nc(C)nc3c2sc(=S)n3C)CC1	-6%	-2%	-1%	3%	-17%	3%
Cc1nc2nncn2c(Nc2ccccc2)c1C	/	/	-26%	/	-1%	/
CCOC(=O)N1CCN(C(=O)c2ccc3c(c2)sc2nc(-c4ccccc4)cn23)CC1	3.2µM*	3.5µM*	-32%	-6%	21µM*	1%
Cc1ccc(-c2cc3nc(-c4ccccc4)cc(N)n3n2)cc1	1.8µM*	?	7.1µM*	-4%	?	?
CC(OC(=O)CNC(=O)COc1ccccc1)C(=O)N(C)Cc1ccccc1 (stereo not drawn)	-2%	-2%	/	/	2%	-1%
CCOC(=O)c1cnc2ccccc2c1Nc1cc(C(=O)O)ccc1C	-5%	0%	0%	-4%	?	-9%
Fc1ccc(Cc2cn3cc(-c4ccc(F)cc4)nc3s2)cc1	/	/	3.2µM*	/	0.3µM*	/
COc1ccc(NC(=O)c2ccc(NC(=O)c3ccco3)cc2)c(OC)c1	13%	-2%	/	/	-3%	-5%
NNC(=O)c1cccc(COc2ccccc2Br)c1	0.89µM*	0.35µM*	13µM*	-4%	7.6µM*	?
Oc1cc2c(cc1O)[C@H]1c3ccc(O)c(O)c3OC[C@@]1(O)C2	0%	-2%	-20%	0%	15µM*	2%
COC(=O)c1ccc(-c2nc3cc(Cl)c(N)cc3s2)cc1	0.89µM*	0.71µM*	1.4µM*	?	0.076µM*	?
COc1cccc(C(=O)NCC(=O)N/N=C/c2ccc3c(c2)OCO3)c1	1%	3%	/	/	24µM*	6%
Cc1ccc2nc(-c3ccccc3N)[nH]c2c1	0.5µM*	1.1µM*	7.1µM*	-30%	0.76µM*	1.2µM*
Cc1nc2nc(COc3ccccc3)[nH]n2c(=O)c1Cl	7%	7%	16%	-10%	19µM*	2%
COc1ccc(C(=O)c2coc3ccc(O)cc23)cc1	5%	?	?	-4%	1.5µM*	?
CCOC(=O)Cc1csc(NC(=O)Nc2cccs2)n1	24%	?	/	/	21µM*	7%
Cc1ccc(Cn2ccnc2C(=O)Nc2ccccc2)cc1	1.6µM*	4µM*	16µM*	1%	7.6µM*	?
CCOC(=O)c1ccc2c(c1)NCc1cccc(OC)c1O2	2.8µM*	2.5µM*	/	/	5.4µM*	?
COc1cc(-c2nc3ccc(C)cn3c2Nc2ccc3c(c2)OCCO3)ccc1O	0%	1%	?	17%	21µM*	4%
CCCn1nc2cc(C(=O)NCc3ccc(C)cc3)ccc2c1OCC	-6%	-3%	0%	1%	-11%	0%
CCOc1ccc(-c2nc(SCC(=O)Nc3ccc4c(c3)OCCO4)c(-c3ccc(F)cc3)[nH]2)cc1	/	/	-15%	/	3%	/
SMILES	Rab9 prom act	NPC1 promoter act	SMN2 splice enh	KinaseGlo FLuc	FLuc modulator	ELG1 genotox
O=C(NNC(=O)c1ccc(Cl)cc1Cl)c1ccncc1	0%	2%	?	0%	13µM*	7%
COc1ccc(C(=O)CN2Cc3ccccc3C2=N)cc1	2.5µM*	4µM*	/	/	11µM*	2.6µM*
CCOc1ccccc1-n1c(SCC(=O)Nc2ccccc2C(=O)O)nc2ccccc2c1=O	?	?	/	/	12µM*	-11%
Cc1ccnc(NS(=O)(=O)c2ccc(NC(=O)c3nc(SC(C)C)ncc3Cl)cc2)n1	/	/	-3%	/	?	/
COc1ccc(-n2cnc3sccc3c2=O)cc1	9%	-4%	/	/	3%	2%
COc1ccc(NC(=O)NC(=O)c2ccccc2)cc1	0.71µM*	1µM*	/	/	?	?
CC(C)c1cc(C(=O)NCc2ccco2)no1	?	13%	?	-13%	-14%	15µM*
Nc1c(C(=O)Nc2cccc(F)c2)nnn1-c1ccc2c(c1)OCCO2	0.32µM*	0.1µM*	/	/	0.6µM*	0.65µM*
C=CCC1NS(=O)(=O)O[C@H](CCCC)[C@@H]1O (stereo partly drawn)	1%	3%	/	/	-1%	1%
CCCOc1ccc(CSc2nc3ccccc3[nH]2)cc1	?	25%	20%	-23%	2.1µM*	?
Oc1ccc(Nc2nc(-c3ccc4ccccc4c3)cs2)cc1	?	?	25%	-3%	1.1µM*	?
CCc1cccc(C)c1NC(=O)Nc1ccc2c(c1)OCO2	1%	-3%	21%	-2%	3%	0%
Cn1c(NC(=O)CCc2ccccc2)cc(=O)n(C)c1=O	2.8µM*	?	?	-6%	13µM*	16µM*
Cc1ccc(NC(=O)c2ccc(-c3ccccc3)s2)cc1	/	/	5%	/	-15%	/
CCN1CCN(CCCNC(=O)c2cc3c(s2)-c2c(C)cccc2OC3)CC1	/	/	-19%	/	-3%	/
Cc1ccc2cc(CCNC(=O)CCCc3ccccc3)c(=O)[nH]c2c1	-3%	1%	/	/	-1%	0%
COc1ccc(C2=C(C)C(N3CCC(C(=O)NCc4ccco4)CC3)=NS2(=O)=O)cc1	/	/	/	/	-1%	/
Cc1ccc2nc(-c3ccc(N4CCOCC4)cc3)c(Nc3ccccc3C)n2c1	/	/	?	/	1.9µM*	/
C=CCOc1c(CNC2CCCC2)cc(Cl)cc1OC	-7%	-2%	-7%	0%	-1%	-7%
CCCn1c(SCC(=O)NCCc2ccccc2)nnc1C(C)C	1%	0%	/	/	3%	-1%
CCOc1ccc(NC(=O)CCCc2cc(-c3ccc(OCC)cc3)on2)cc1	0%	-1%	14%	-3%	-3%	7%
